64 molecules from PubChem BioAssay AID1850 (Southern Research Specialized Biocontainment Screening …, 2009) can be followed below.

Where “and” joins values, the source holds several entries; their conditions need not be identical. Equal entries are not always repeated. Hit rate of the full screen: of about 310,000 compounds, about 1,000 (0.32%) were called active. The list is a sample of the results. Measured potencies and affinities stand elsewhere. A number with no mark means an inactive call. No rule for the calls is given here.

A short description of this experiment: PhoP regulon inhibitors, Salmonella typhi PhoP promoter GFP reporter, confirmatory (AID 1850).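 Also: 0% = induced wells with vehicle and 100% = uninduced wells.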 Particulars: fluorescence, 4 h, at 50 µM, hits give high values.
As to `Cn1c(Cn2c(=O)sc3ccccc32)nnc1SCC(=O)N1CCCC1`, the inhibition (commonly the drop in the measured response relative to a control, in per cent) is 0.97%.

For `NS(=O)(=O)c1ccc(NCCCn2ccnc2)c([N+](=O)[O-])c1`, the inhibition is 9.73%.

Take `Cc1ccc(NC(=O)CCC(=O)NNC(=S)Nc2ccc(F)cc2F)cc1C`: the inhibition was -6.55%.

For `COc1cccc(NC(=O)CSC(N)=O)c1`, the inhibition is -6.88%.

Consider `CC(=O)NC1C(=O)N=C(SCC(=O)Nc2cccc(Cl)c2)NC1=O` (centres undefined), for which the inhibition is 11.8%.

For the molecule `O=C(CSC1=NC(=O)C(c2ccccc2)C(=O)N1)Nc1ccccc1Cl` (centres undefined), the inhibition was 7.4%.

In the case of `Cc1ccc(Cl)cc1NC(=O)CSC(N)=O`, the inhibition was -1.36%.

Consider `NCCc1nnc(SCC(=O)Nc2cccc(Cl)c2)o1`, for which the inhibition was 5.27%.

In the case of `Cc1ccc(NC(=O)CSCC#N)cc1Cl`, the inhibition is -2.58%.

`NNC(=O)C(=O)Nc1ccc(Cl)c(Cl)c1`: the inhibition is -4.15%.

As to `O=C(CCC(=O)N1CCCC1)Nc1ccc(Cl)c(Cl)c1`, the inhibition is -7.42%.

In the case of `O=C(CSc1ccccn1)N1CCCC(Nc2ccc(F)c(F)c2)C1` (centres undefined), the inhibition is -15.8%.

In the case of `CC(C)(C)OC(=O)NCc1ccc(CNC(=O)c2[nH]cnc2C(=O)N[C@@H](Cc2ccccc2)C(=O)OC(C)(C)C)cc1`, the inhibition was -19.7%.

Turning to `COc1ccc(CCC(=O)NNC(=O)Nc2cccc(Cl)c2)cc1`, the inhibition was -3.45%.

Consider `Cc1cc(C(=O)Nc2cccnc2)no1`, for which the inhibition is -7.65%.

With `N#CCSc1nc(-c2ccccc2)c2cc(Cl)ccc2n1`, the inhibition was -0.85%.

Regarding `COCCCn1c(=O)c2ccccc2n(Cc2cc(C(=O)OC)ccc2OC)c1=O`, the inhibition was 5.08%.

`CCOC(=O)CC1C(=O)NCCN1C(=O)c1cccc(OC)c1` (centres undefined): the inhibition was -7.55%.

As to `COCCn1nnnc1C(c1ccc(OC)c(OC)c1)N1CCN(c2nc3ccccc3s2)CC1` (centres undefined), the inhibition is -9.37%.

For the molecule `COc1ccccc1N1CCN(S(=O)(=O)CCNC(=O)C2CCCCC2)CC1`, the inhibition is -2.35%.

In the case of `CCOc1ccc(NC(=O)CSC(N)=O)cc1`, the inhibition is -9.69%.

For the molecule `N#CCSCC(=O)Nc1ccc(Cl)cc1`, the inhibition was 6.54%.

Turning to `O=C(N/N=C\c1ccc(O)c([N+](=O)[O-])c1)c1ccccc1-n1cccc1`, the inhibition is -6.79%.

`COc1ccc(N(CN2C(=O)c3ccccc3C2=O)C(=O)COc2ccc(Cl)cc2Cl)cc1`: the inhibition was -5.69%.

For the molecule `CN(C)CCCN1c2ccccc2Sc2ccc(Cl)cc21`, the inhibition was 9.15%.

For the molecule `CN(C)CCCN1c2ccccc2CCc2ccccc21`, the inhibition was 8.39% and 6.67%.

As to `CCNS(=O)(=O)c1ccc(NC(=O)c2ccc(Cn3cc(Br)cn3)o2)cc1`, the inhibition was -4.21%.

Take `O=C(CCn1nc(-c2ccccc2)c2ccccc2c1=O)N1CCN(c2ccccc2)CC1`: the inhibition was 6.41%.

For the molecule `CC1CCN(C(=O)Cn2cnc3c(cnn3C(C)(C)C)c2=O)CC1`, the inhibition is -6.14%.

`Cc1nc(SCC(=O)c2ccccc2)[nH]c(=O)c1Oc1ccc(Cl)cc1`: the inhibition was -6%.

With `COc1ccc(C2CC(=O)c3c(ccc4ccccc34)N2)cc1OC` (centres undefined), the inhibition was 2.44%.

As for `Cc1ncc(/C=C2\C(=O)Nc3ccccc32)[nH]1`, the inhibition was -10.1%.

`Cc1cccc(NC(=O)CSc2nc(=O)n3ccccc3n2)c1C`: the inhibition is 4.11%.

With `FC(F)(F)c1nnc(Nc2ccc(Cl)cc2)s1`, the inhibition is 13.5%.

Regarding `Fc1ccc(Nc2nnc(C(F)(F)F)s2)cc1`, the inhibition is -1.74%.

With `Cc1ccc(C(=O)N/C(N)=N/c2nc3ccccc3o2)cc1`, the inhibition was -27.8%.

`O=C(COC(=O)c1ccco1)NC(c1ccccc1)c1ccccc1`: the inhibition was -14.2%.

With `CN(CC(=O)O)S(=O)(=O)c1ccc2c(c1)NC(=O)CC(=O)N2`, the inhibition was 12.4%.

With `COc1ccccc1CN1C[C@@H]2C[C@@H](c3ccccc3C)N3CCC[C@@]23C1=O`, the inhibition was -4.27%.

In the case of `COCCNc1nc(-c2cc(-c3ccccc3)on2)cc(C(C)C)n1`, the inhibition was -5.87%.

For `Cc1c(C(=O)Nc2c(N)nc(SCC(=O)NCC3CCCO3)[nH]c2=O)cccc1[N+](=O)[O-]` (centres undefined), the inhibition is -5.44%.

Take `CCOC(=O)C1CCN(C(=S)NC2CC3C=CC2C3)CC1` (centres undefined): the inhibition is 6.08%.

As to `COc1ccc(-n2nc(C)cc2N)cc1`, the inhibition was 4.84%.

As to `COc1ccc(C(=O)NNC(=S)NC(=O)c2ccc(Cl)cc2)cc1`, the inhibition is 4.94%.

For the molecule `O=C(NNC(=S)NC(=O)c1cccs1)c1ccc(O)cc1`, the inhibition is -3.75%.

Regarding `COc1ccc(C(=O)NNC(=S)NC(=O)c2ccc(OC)cc2)cc1`, the inhibition was 5.93%.

On to `COc1ccc(C(=O)NC(=S)NNC(=O)c2ccc(C)cc2)cc1`, for which the inhibition is 18.1%.

As to `Cc1cccc(C(=O)NC(=S)NNC(=O)c2cccs2)c1`, the inhibition was -3.39%.

Consider `Cc1cccc(C(=O)NNC(=S)NC(=O)c2ccccc2)c1`, for which the inhibition was 18.6%.

Regarding `Cc1ccc(CSc2nnc(-c3cccc(S(=O)(=O)N4CCOCC4)c3)n2CC(C)C)cc1`, the inhibition was 10.2%.

Take `CCOC(=O)[C@@H]1CCNC[C@@H]1c1ccccc1`: the inhibition is -2.58%.

For `CCC(C)Sc1nnc(NC(=O)c2ccco2)s1` (centres undefined), the inhibition is -2.84%.

As for `CC(C)(C)c1ccccc1N=Cc1ccc2ccccc2n1`, the inhibition was -21.3%.

For the molecule `Cc1onc(-c2ccc(Cl)cc2)c1-c1ccnn1S(=O)(=O)c1cccc(C(F)(F)F)c1`, the inhibition is -8.24%.

`Cc1ccccc1NC(=S)N(Cc1cccnc1)Cc1ccccc1Cl`: the inhibition was -8.27%.

On to `CCOC(=O)C1CCN(Cc2c(F)cccc2Cl)CC1`, for which the inhibition is -1.3%.

For `COc1ccc(C(=O)C2CCCN(C(=O)c3ccc(F)cc3)C2)cc1OC` (centres undefined), the inhibition was -6.1%.

As to `O=C(Nc1ccc(F)cc1)c1cccnc1`, the inhibition was -6.59%.

On to `NC1=NC(c2ccccc2Cl)n2c(nc3ccccc32)N1` (centres undefined), for which the inhibition was 4.77%.

For the molecule `Cc1ccc(C2N=C(N)Nc3nc4ccccc4n32)cc1` (centres undefined), the inhibition was -13.9%.

In the case of `CCn1c2ccccc2c2cc(C3N=C(N)Nc4nc5ccccc5n43)ccc21` (centres undefined), the inhibition is 6.06%.

Regarding `Cc1cccc(C2N=C(N)Nc3nc4ccccc4n32)c1` (centres undefined), the inhibition is 1.47%.

As for `NC1=NC(c2ccc(Cl)cc2)n2c(nc3ccccc32)N1` (centres undefined), the inhibition is -5.56%.

In the case of `CCOC(=O)C1=C(C)Nc2nc3ccccc3n2C1c1ccccc1` (centres undefined), the inhibition is -6.62%.
